# Source: PubChem BioAssay (National Center for Advancing Translational Sciences (NCATS))
# HCV inhibitor: blocks hepatitis C virus; Huh7.5.1 HCVcc-Cre infection, luciferase reporter, 44 h; Potency, µM (series often up to 41.8 µM), for the others: at the top dose activity change, negative = inhibition, hits mostly inhibitors; 340,000 compounds, 3.4% hits
#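 1,000 cells/well; 4 h culture; + compound; + HCVcc-Cre (~0.5 moi); 44 h; luciferase substrate, RT 15 min; read 15 sec.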
# AMA1 RON2 block: AMA1-RON2 (P. falciparum) interaction inhibition; AlphaScreen AMA1-biotinylated RON2 peptide binding; Potency, µM (series often up to 58.2 µM), for inactives: at the highest dose activity change, negative = inhibition, actives largely listed as inhibitors; 360,000 compounds, 0.2% hits;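 further: 0% = vehicle wells and -100% = peptide control; nearly all actives have a fitted effect of over 45% in size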
#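 AMA1 (3D7) with his tag at 25 nM final met compounds first, then biotinylated RON2 peptide at 25 nM; detection used donor plus acceptor beads, 10 µg/mL apiece, read by AlphaScreen after 30 min at room temperature.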
# Pf growth 48h: inhibits P. falciparum growth in the first generation, 48 h | Potency, µM (top dose mostly 28.7 µM), without a hit: top-dose activity change, negative = inhibition, most hits filed as inhibitors | P. falciparum luciferase growth in erythrocytes, 48 h | 310,000 compounds, 5.9% hits | AID 504832
#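 First compound was added to culture medium, then infected red cells at 0.1% parasitemia and 2% hematocrit (final). After incubation at 37 C under 5% CO2, luciferase detection reagent was dispensed and light output recorded.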
# Pf growth 96h: P. falciparum growth inhibition at 96 hours; P. falciparum luciferase reporter growth, 96 h; Potency, µM (titrated, usually from 28.7 µM), for the others: at the top dose activity change, negative = inhibition, hits mostly inhibitors; 320,000 compounds, 6.9% hits
#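 Cell-based qHTS: luciferase-tagged P. falciparum in erythrocytes (2% hematocrit, 0.05% parasitemia final) incubated with compounds for 96 hours, 37 C, 5% CO2; luciferase detection reagent then added and luminescence measured.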
# An asterisk follows results filed as active; ? = inconclusive; . = not tested or not shown; [ ] = dose if it differs, or a comment. The list is not random: actives were taken first. Their share in the collection is about 11%. The call rests on the fitted dose curve; in most records, active means well fitted curve in the direction sought with a large enough effect; inconclusive means small, poorly fitted or top-dose-only effect, or another doubt; inactive means no such curve, though single readings can be large; an effect the other way counts as inactive or inconclusive. Unless noted, on the % scale 0 is the no-effect control and ±100 the full control effect; potency means the concentration at half of the fitted maximal effect.
SMILES,HCV inhibitor,AMA1 RON2 block,Pf growth 48h,Pf growth 96h
CCCCCCc1ccc(N2C[C@H](Cc3ccccc3)[C@@H](CC(=O)NCc3ccc(OC)cc3)C2=O)cc1,2.8µM*,-6%,-63%,?
O=C(CN1C(=O)C2CC=CCC2C1=O)Nc1nc2ccccc2[nH]1 (stereo not given),11%,53%,10%,19µM*
COc1ccc(Cl)cc1NC(=O)CN(C)CC(=O)Nc1ccccc1-c1ccccc1,?,50%,?,12µM*
Cn1c(=O)c2[nH]c(Cc3cccc4ccccc34)nc2n(C)c1=O,-2%,-5%,.,.
COc1ccc(Cl)cc1NC(=S)N(Cc1cccnc1)Cc1ccco1,?,-10%,10µM*,-8%
COc1ccccc1C(=O)O/N=C(\N)c1ccccc1Cl,-14%,0%,192%,5%
Cc1cc(C=O)c(C)n1-c1cccc(C(=O)O)c1,22%,-19%,29%,-11%
CCOc1ccccc1C(=O)Nc1cc2c(cc1N1CCCC1)n(CC)c(=O)n2CC,?,-23%,?,-12%
CC(O)CNCCCOc1ccc(Cl)cc1C(C)(C)C (stereo not given),11µM*,-16%,?,64%[5.75 µM]
OC(CNCc1cccc(Br)c1)c1ccccc1 (stereo not given),10%,-5%,3.7µM*,10µM*
CSc1ccc(CN(C)C(=O)CNC(=O)CNS(=O)(=O)c2ccc(C)c(C)c2)cc1,?,-2%,2%,-9%
COC(=O)c1ccc(C23CC4(C2)[C@H](CN(Cc2cccnc2)[C@@H]4c2ccccc2)C3c2ccccc2)cc1 (stereo not given in full),-17%,-16%,7.4µM*,8.3µM*
O=C(c1ccccc1)c1ccc(OCC(O)CN2CCCCC2)cc1 (stereo not given),?,5%,?,.
CC(=O)N1c2ccccc2N=C(c2ccc3c(c2)OCO3)C1C(=O)NCc1ccccc1 (stereo not given),.,-7%,.,.
CC(C)(CNc1ccc(C(F)(F)F)cc1[N+](=O)[O-])N1CCOCC1,-29%,-8%,9.3µM*,5.9µM*
COc1cc(OC)c2c(-c3ccccc3)cc(=O)oc2c1C(CCN1CCCCC1)c1ccc2c(c1)OCO2 (stereo not given),?,-10%,?,9.3µM*
CCC(=O)N1CCc2cc(Br)cc(S(=O)(=O)N3CCC(C(=O)NC(C)(C)C)CC3)c21,-6%,15%,?,34%
CC1(C)CC1C(=O)Nc1ccc([N+](=O)[O-])cc1Br (stereo not given),?,7%,19%,17%
Cc1cc(=O)n2nc(N3CCC(C(=O)NCc4ccccc4Cl)CC3)sc2n1,-18%,13%,?,12µM*
O=C(COC(=O)COc1ccc(Cl)cc1)NC1CC1,31%,4%,28%,21%
CC1(C)Cc2cccc(Oc3cc(NN4CCCCC4)c([N+](=O)[O-])cc3[N+](=O)[O-])c2O1,-7%,-30%,?,1.5µM*
CC(=O)c1ccc(N2C(=O)CC(N3CCN(S(=O)(=O)c4cc(C)ccc4C)CC3)C2=O)cc1 (stereo not given),10%,-4%,.,.
O=C(Nc1cccc(C(F)(F)F)c1)c1cccnc1N1CCN(c2ccccc2)CC1,?,30µM*,0%,.
NC(=O)C1CC(=O)N(Cc2ccc3c(c2)OCO3)C(=Nc2ccccc2)S1 (stereo not given),12%,-4%,-20%,15µM*
Cc1c(C(=O)NCc2cccnc2)oc2ccc(S(=O)(=O)N3CCCCC3)cc12,?,1%,5.2µM*,?
SMILES,HCV inhibitor,AMA1 RON2 block,Pf growth 48h,Pf growth 96h
COc1ccc(C(=O)Nc2ccc(Cl)c(S(=O)(=O)Nc3ccccc3OC)c2)cc1,?,-7%,?,?
CC(C)c1cc(CNC(=O)C2CCC(=O)N(CCc3ccc(Cl)cc3)C2)on1 (stereo not given),0%,-6%,?,33%
O=C(CC1S/C(=N\S(=O)(=O)c2ccc(F)cc2)N(c2ccccc2)C1=O)Nc1ccccc1 (stereo not given),0%,10%,-8%,38%
COc1ccccc1N1C(=O)C2C(c3ccc(F)cc3)NN(C(=O)c3ccc(C)cc3)C2C1=O (stereo not given),13%,5%,-9%,-16%
O=C(Cn1ncc2c([nH]c3ccccc32)c1=O)NCC1CCN(Cc2ccccc2F)CC1,6%,-6%,1%,9.3µM*
O=C(C1c2ccccc2Oc2ccccc21)N1CCN(c2ccc(Cl)cc2)CC1,?,-19%,.,2.1µM*
CCOC(=O)c1cc2c(c(-c3ccccc3)n1)[C@H](CCO)N(S(=O)(=O)C(C)(C)C)C2,1%,1%,.,.
O=C(CCc1ccccc1)NC(=S)Nc1cc(C(F)(F)F)ccc1N1CCOCC1,-8%,10%,?,8.3µM*
COc1ccc(NC(=O)Cc2coc3cc(C)c(C(C)C)cc23)cc1S(=O)(=O)N1CCOCC1,7.1µM*,2%,?,?
O=C(CN1C(=O)NC2(CCCC2)C1=O)Nc1cccc(-c2nnc3n2CCCCC3)c1,18%,11%,-6%,7.4µM*
O=[N+]([O-])c1cc([N+](=O)[O-])c(Oc2ccccc2F)cc1NN1CCCCC1,18%,-20%,0%,-26%
